Compound activity: PubChem BioAssay, several laboratories
CYP2C9 act: CYP2C9 (human) activation; P11712; 96,000 tested, 1.4% active; recombinant CYP2C9, luciferin-H conversion, luminescence; hits give high values; factor 1 = untreated enzyme, 0 = blocked; activation factor at 5 µM;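 active = activation factor of 2 or more for CYP2C9 at a 5 µM dose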;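 also: 0 = sulfaphenazole-blocked wells and 1 = vehicle-only wells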
Target sequence (P11712 whole entry, looked up): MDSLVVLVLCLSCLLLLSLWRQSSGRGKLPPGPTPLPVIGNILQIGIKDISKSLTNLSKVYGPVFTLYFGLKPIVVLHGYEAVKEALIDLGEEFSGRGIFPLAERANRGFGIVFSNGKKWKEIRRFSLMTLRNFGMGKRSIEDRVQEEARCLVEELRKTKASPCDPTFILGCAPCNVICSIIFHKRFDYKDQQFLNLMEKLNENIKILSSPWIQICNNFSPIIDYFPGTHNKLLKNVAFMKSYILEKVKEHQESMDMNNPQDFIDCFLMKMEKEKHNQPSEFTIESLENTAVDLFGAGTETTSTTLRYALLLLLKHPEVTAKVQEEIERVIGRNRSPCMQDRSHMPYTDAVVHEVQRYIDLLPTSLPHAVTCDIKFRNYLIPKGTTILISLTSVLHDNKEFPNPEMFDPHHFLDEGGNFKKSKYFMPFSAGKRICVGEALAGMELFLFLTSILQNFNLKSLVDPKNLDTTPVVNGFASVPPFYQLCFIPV
sEH act: increases human soluble epoxide hydrolase activity; P34913; purified human sEH enzymatic activity, activator screen; activation, % at 2 µM; 91,000 tested, 0.04% active; in the data active = activation above about 37%
CYP2C19 act: increases human CYP2C19 enzyme activity | activation factor at 5 µM | P33261 | AID 1025 | recombinant CYP2C19, luciferin-H EGE luminescence; hits give high values; 0 = fully inhibited enzyme, 1 = untreated enzyme | 96,000 tested, under 10 active;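 active = activation factor of at least 2 at 5 µM in the primary screen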;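 also: 0 = wells with 2.5 mM tranylcypromine and 1 = vehicle-only wells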
CYP2C9 inhib: blocks human cytochrome P450 2C9; P11712; CYP2C9 Supersomes, luciferin-H conversion, luminescence; inhibition, % at 5 µM; 96,000 tested, 20% active; AID 777;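 active = blocking of liver enzyme CYP2C9 beyond about 50% at 5 µM, limit read from the data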
CYP2C19 inh: blocks human cytochrome P450 2C19; P33261; CYP2C19 Supersomes, luciferin-H EGE luminescence, 30 min; inhibition, % at 5 µM; 96,000 tested, 21% active;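 active = CYP2C19 inhibition above a set limit at 5 µM in the primary screen, cut at about 50% in these data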;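 also: plate controls were negative control wells for no effect and 2.5 mM tranylcypromine positive control for full effect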
sEH inh: soluble epoxide hydrolase (human) inhibition. P34913. recombinant human sEH enzymatic activity assay. inhibition, % at 2 µM. 91,000 tested, 0.34% active. AID 707; in the data active = inhibition above about 80%
The depositor's hits bear a star; · = not tested or not shown. An excerpt weighted towards active compounds, which were near 27% of everything screened.

SMILES	CYP2C9 act	sEH act	CYP2C19 act	CYP2C9 inhib	CYP2C19 inh	sEH inh
O=C(c1ccccc1)N(CCN1CCOCC1)C1(C(=O)Nc2ccccc2)CCCCC1	0.8	·	0.3	23	69*	·
Cc1ccc(S(=O)(=O)CCCS(=O)(=O)c2ccc(C)cc2)cc1	0.6	7	0.5	38	52*	-5
CCCCn1c(SCC(=O)N2CCN(c3ccccc3)CC2)nc2ccsc2c1=O	0.1	·	0.5	88*	51*	·
CSC1=NCCN1C(=O)C(C)(C)Oc1ccc(Cl)cc1	·	-1	·	·	·	0
Cc1ccc(NC2=NC(c3ccco3)n3c(nc(C)cc3=O)N2)c(C)c1 (stereo unspecified)	0.7	·	0.8	33	22	·
CCOc1ccc(N(Cc2cc3cc(OC)ccc3[nH]c2=O)C(=O)C2CCCO2)cc1 (stereo unspecified)	0.3	-8	0.8	68*	20	7
CC(C)COC(=O)c1ccc(NC(=O)C2C3CCC(C3)C2C(=O)O)cc1 (stereo unspecified)	1	-9	0.9	-4	7	10
C=CCNC(=O)C1CCN(c2nc(C)cc(-c3ccccc3)n2)CC1	0.2	-11	0.2	77*	82*	14
COc1cc(C)nc(Oc2ccc(OCc3ccccc3)nn2)n1	0.7	4	0.2	31	75*	-4
COc1ccc(OC)c(NC(=O)C2C3CCC(O3)C2C(=O)O)c1 (stereo unspecified)	1	-11	1	3	2	11
CCc1nc(C)cc(N)c1OCc1ccccc1	1	14	1	1	4	-16
CN1CCCN(C2C3CC4CC(C3)CC2C4)CC1 (stereo unspecified)	0.9	-7	1	9	1	6
Cc1ccccc1CSCC(Nc1ccc(C(=O)O)cc1[N+](=O)[O-])C(=O)O (stereo unspecified)	0.3	13	1	69*	-2	-16
CC(C)Oc1ccccc1C1CC(=O)Nc2cc3c(cc21)OCCO3 (stereo unspecified)	0	4	0	96*	96*	-7
Cc1nn(Cc2ccccc2)c(C)c1NC(=O)CSc1nnc(-c2cc(Cl)ccc2O)n1C	0.6	-15	0.9	43	14	17
O=C(CS(=O)(=O)c1c[nH]c2ccccc12)N1CCCc2ccccc21	1.8	7	0.1	-81	94*	-9
O=C(N1CCOCC1)N1c2ccccc2Sc2ccccc21	0.8	-19	0.4	19	55*	20
CN1CCN(C(=O)N2CCNC2=O)CC1	1.3	·	1.2	-33	-23	·
COc1ccc(-c2nnc(SCC#CCO)o2)cc1OC	0.9	-8	0.8	6	16	7
CCOC(=O)c1cnc2cc(Cl)c(OC)cc2c1NCC1CCCO1 (stereo unspecified)	0.3	-24	0.7	70*	28	23
CC(NC(=O)c1ccccc1NS(C)(=O)=O)c1ccccc1 (stereo unspecified)	0.3	-5	0.4	73*	62*	4
CCOC(=O)c1[nH]c(C)c(C(=O)Nc2ccc(C)cc2C)c1C	0.5	-13	1.1	46	-10	13
CC(Cc1cccs1)NC(=O)Nc1ccccc1 (stereo unspecified)	0.4	-58	0.1	57*	89*	58
C#CCOC(=O)Nc1ccc(=O)n(Cc2c(Cl)cccc2Cl)c1	0.3	16	0.5	69*	54*	-13
COc1ccc(S(=O)(=O)N(CC(=O)NCCCN(C)C)c2ccc(C)cc2)cc1OC	1	19	1	-1	-3	-19
SMILES	CYP2C9 act	sEH act	CYP2C19 act	CYP2C9 inhib	CYP2C19 inh	sEH inh
Cc1cc(C)c(C#N)c(SCC(O)CS(=O)(=O)Cc2ccccc2)n1 (stereo unspecified)	0.3	14	0	72*	97*	-15
COC(=O)C1=C(C)OC(N)=C(C#N)C1c1cccnc1 (stereo unspecified)	0.9	-11	1	8	4	9
c1ccc(CCc2ccccc2-c2nc(-c3cccnc3)no2)cc1	1.1	3	0.8	-6	18	0
O=C(CN1C(=O)CCS(=O)(=O)c2ccccc21)Nc1ccc2c(c1)OCCO2	·	11	·	·	·	-8
CCc1ccccc1NS(=O)(=O)c1ccc(SC)cc1	1	-11	0.2	0	81*	11
Cc1ccc(SC(C)C(=O)Nc2ccncc2)cc1 (stereo unspecified)	0	-3	0	97*	100*	2
CCN(CC)S(=O)(=O)c1ccc(S(=O)(=O)Nc2ccc3c(c2)oc2ccccc23)cc1	0	-3	0.3	100*	70*	4
O=C(NCC(c1cccnc1)N1CCN(c2ccc(F)cc2)CC1)c1ccc(F)cc1 (stereo unspecified)	0.2	-8	0.2	77*	81*	8
Cc1ccc(C(=O)NNC(=S)Nc2cccc3ccccc23)s1	0.3	3	0.6	65*	38	-5
CCNC(=O)CN(c1ccc(C)cc1)S(=O)(=O)c1ccccc1	0.8	-8	0.6	19	39	5
COCCn1nnnc1C(c1ccc(C(F)(F)F)cc1)N1CCOCC1 (stereo unspecified)	0.9	7	0.7	13	27	-5
COc1ccc(N2C(=O)NC(NC(=O)c3ccncc3)(C(F)(F)F)C2=O)cc1 (stereo unspecified)	0.4	5	0.6	55*	35	-3
CCCCOC(=O)Nc1nc2ccccc2s1	0.8	8	0.8	16	19	-8
CCC(C)Oc1ccccc1C1CC(=O)NC2=C1C(=O)CCC2 (stereo unspecified)	1	2	1	-4	2	-2
CCOCCn1c(CN(Cc2ccccc2)Cc2ccccc2)nc2c1c(=O)n(C)c(=O)n2C	0.1	·	0.2	94*	76*	·
CC1CCN(C(=O)CSc2nnc(-c3cc4ccccc4cc3O)n2Cc2ccco2)CC1	0.3	3	0.3	74*	67*	-4
CCOC(=O)COc1nc(Nc2ccccc2C)nc(N(C)C)n1	0.6	·	0.6	36	35	·
c1coc(CNCc2cccs2)c1	·	7	·	·	·	-7
O=C1c2ccccc2C(=O)N1CSc1nnnn1-c1ccccc1	2.1*	17	0.2	-109	83*	-20
CCOc1ccccc1NC(=O)C1CC(=O)n2ncnc2N1 (stereo unspecified)	1.1	4	1	-9	-2	-2
CC(NC(N)=O)C(=O)OCc1ccc(Cl)cc1Cl (stereo unspecified)	1.4	-1	0.6	-41	43	0
CCC(=O)Nc1nnc(-c2ccc(OC)cc2)o1	1	14	0.9	4	7	-10
